Measured values: PubChem BioAssay (NCATS)
Values without a mark were called inactive. Results filed as inconclusive are left out. Where a call stands in place of a potency, no number is given. Active and inactive are the calls of the source. Calls follow the shape of the dose curve; as a rule, active = well fitted curve in the direction sought with a large enough effect; inconclusive = small, poorly fitted or top-dose-only effect, or another doubt; inactive = no such curve, though single readings can be large; an effect the other way counts as inactive or inconclusive.

Legend:
[1] = biological target: Glutathione peroxidase 1 (Homo sapiens) (UniProt P07203); assay: Primary qHTS Assay for Inhibitors of Recombinant Selenoprotein Glutathione Peroxidase 1 (GPX1) (AID 1845191); also: nearly all actives have a fitted effect of over 65% in size
How it was run: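 GPX1 10 nM, GR 100 nM, GSH 1 mM, NADPH 0.5 mM, CHP 0.5 mM (final). 30-min cpd preincubation, RT. Ex340/Em450 read t=0, t=15 min.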

[2] = biological target: Phospholipid hydroperoxide glutathione peroxidase GPX4 (Homo sapiens) (UniProt P36969); assay: Primary qHTS Assay for Inhibitors of Recombinant Selenoprotein Glutathione Peroxidase 4 (GPX4) (AID 1845192); also: series mostly up to about 50 µM; nearly all actives have a fitted effect of over 65% in size
How it was run: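 qHTS, GR-coupled: GPX4 200 nM + cpd 30 min RT → GSH 1 mM, NADPH 0.5 mM, GR 100 nM → CHP 0.5 mM start; fluor 340/450 at t0 and t15 min; no-enzyme wells as control.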

[3] = biological target: Luciferin 4-monooxygenase (Photinus pyralis) (UniProt P08659); assay: Primary firefly luciferase (FLuc) qHTS assay for identification of artifact compounds. (AID 1845220); also: nearly all actives have a fitted effect of over 60% in size
How it was run: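 In this counter-screen for luciferase artifacts, test compounds met substrate (10 uM each luciferin and ATP) before 10 nM enzyme started the reaction. Light output was measured 5 min later.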

[4] = Primary fluorescence-based thiol-reactive (MSTI) qHTS assay for identification of artifact compounds. (AID 1845221); also: nearly all actives have a fitted effect of over 65% in size; also: potency is read from the fitted curve at half-maximal effect
How it was run: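 MSTI probe at 4 uM final in 2% DMSO/PBS pH 7.4; compounds, 1 h at room temperature in dark. Fluorescence Ex/Em 525/598 nm, normalised to Acetyl-MSTI and MSTI, fitted to 4-parameter Hill.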

[5] = tested on: Nanoluciferase (engineered Oplophorus gracilirostris luciferase); assay: Primary Nanoluciferase (NLuc) qHTS assay for identification of artifact compounds. (AID 1845222);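 also: NLuc secreted into diluted conditioned medium of S16 cells; series mostly up to about 54 µM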
How it was run: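 Using secreted nanoluciferase in S16 culture medium (0.22 um filtered, 1:55 dilution), compounds were preincubated 15 min at RT. Signal was generated with Nano-Glo reagent (1:100) over 5 min.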

[6] = HepG2 viability counterscreen (readout 1: protease activity) against the NCATS DSHEA and TCM libraries (AID 1794841);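 also: cells exposed to compounds for about 24 h before the protease read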
How it was run: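 Same wells read twice: first fluorescence from cleaved GF-AFC substrate (25 uM final, 30 min, 37C) for live-cell protease, then CellTiter-Glo luminescence after 30 min at room temperature for ATP. HepG2 cells were exposed ~24 h to substances.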

[7] = Primary redox qHTS assay for identification of artifact compounds. (AID 1845223)
How it was run: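 Redox-cycling detection via DTT (250 uM final) oxidation coupled to Amplex Red (25 uM)/HRP (250 mU/mL) in HBSS. 15 min preincubation plus 30 min after DTT, room temperature. Ex/Em 525/598 nm; 4-parameter Hill fit against DMSO and 10 uM DA3003.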

[8] = biological target: Cytochrome P450 3A4 (Homo sapiens) (UniProt P08684); assay: qHTS for inhibitors of CYP3A4 against the NCATS DSHEA and TCM libraries (AID 1919971);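 also: inhibition lowers luminescence from luciferin made by CYP3A4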
How it was run: (§1)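 Concentration-response screening with isoform-matched pro-luciferin substrates. The CYP reaction was initiated by NADPH regenerating solution and ran 30-45 min in darkness at room temperature.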

[9] = biological target: Cytochrome P450 2D6 (Homo sapiens) (UniProt P10635); assay: qHTS for inhibitors of CYP2D6 against the NCATS DSHEA and TCM libraries (AID 1919972)
How it was run: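 CYP2D6 enzyme with pro-luciferin substrate in manufacturer buffer (typically 100 mM KPO4), preincubated 15 min RT with substances (most at 19.5 nM upward); NADPH regeneration system (1x) started 30–45 min RT reaction; P450-Glo luminescence read after 30 min; quinidine as intraplate control.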

[10] = biological target: Cytochrome P450 2C19 (Homo sapiens) (UniProt P33261); assay: qHTS for inhibitors of CYP2C19 against the NCATS DSHEA and TCM libraries (AID 1919974);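 also: luminescence from luciferin released by CYP2C19 oxidation of a pro-luciferin substrate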; also: potency is read from the fitted curve at half-maximal effect
How it was run: as §1

[11] = KB-3-1 P-gp reporter qHTS against the NCATS DSHEA and TCM libraries (AID 1919975)
How it was run: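 KB-3-1 parental line, 1536-well qHTS: cells seeded, ~4 h attachment, pintool compound addition, ~72 h at 37C, then CellTiter-Glo, 30 min RT, luminescence. Concentration-response format.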

[12] = biological target: Cytochrome P450 1A2 (Homo sapiens) (UniProt P05177); assay: qHTS for inhibitors of CYPIA2 against the NCATS DSHEA and TCM libraries (AID 1919976); also: potency is read from the fitted curve at half-maximal effect
How it was run: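 Enzyme and pro-luciferin substrate, or substrate alone as no-enzyme background, are pre-incubated with test samples for 15 min at room temperature. NADPH regeneration system (1x final) initiates a 30-45 min dark reaction; luciferase detection reagent follows before luminescence reading.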

[13] = qHTS Counterscreen for compound interference against the NCATS DSHEA and TCM libraries (AID 1919978); settings: firefly luciferase detection reagent interference, luminescence;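 also: compounds preincubated with 1 µM D-luciferin or buffer before detection reagent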
How it was run: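 Compounds, titrated from 19.5 nM to 39.8 uM final, were pinned onto 1 uM D-luciferin or plain 100 mM potassium phosphate. After 15 min at room temperature, luciferin detection reagent was added for 30 min before the luminescence read.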

[14] = Dual reporter qHTS for agonist of Pregnane X Receptor (hPXR) against the NCATS DSHEA and TCM libraries: Fluorescence readout (AID 1920058)
How it was run: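 Cells were plated at 2000 per well and allowed to attach for 5 h. Test substances were pinned in and incubated roughly 24 h. CellTiter-Fluor was then added and fluorescence measured after 1 h.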

[15] = biological target: Nuclear receptor subfamily 1 group I member 2 (Homo sapiens) (UniProt O75469); assay: Dual reporter qHTS for agonist of Pregnane X Receptor (hPXR) against the NCATS DSHEA and TCM libraries: Luminescence readout (AID 1920059)
How it was run: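 hPXR-LucHepG2 cells in phenol red-free DMEM with 5% charcoal-stripped FBS, 2000 cells/well, attached 5 h, then exposed 24 h at 37C to compounds; rifampicin as positive agonist control (2.8 nM–92 uM). Luciferase luminescence read.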

[16] = biological target: Nuclear receptor subfamily 1 group I member 2 (Homo sapiens) (UniProt O75469); assay: Dual reporter qHTS for antagonist of Pregnane X Receptor (hPXR) against the NCATS DSHEA and TCM libraries: Luminescence Readout (AID 1920060);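 also: HepG2 cells carrying hPXR luciferase reporter stimulated with rifampicin at 2 µM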
How it was run: (§2)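 HepG2 hPXR-Luc, 2000 cells/well, charcoal-stripped FBS medium; 5 h attach; RIF 2 uM final; 24 h 37C/5% CO2; CellTiter-Fluor 1 h, fluor 405/540; ONE-Glo 30 min RT, lum.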

[17] = Dual reporter qHTS for antagonist of Pregnane X Receptor (hPXR) against the NCATS DSHEA and TCM libraries: Fluorescence Readout (AID 1920061)
How it was run: as §2

[18] = biological target: Cytochrome P450 2C9 (Homo sapiens) (UniProt P11712); assay: qHTS for inhibitors of CYP2C9 against the NCATS DSHEA and TCM libraries (AID 1919973);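 also: luminogenic pro-luciferin CYP2C9 substrate turned into luciferin with NADPH regeneration; series mostly up to about 34 µM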
How it was run: as §1

Chain of Nuclear receptor subfamily 1 group I member 2 (Homo sapiens) (O75469 whole entry, looked up): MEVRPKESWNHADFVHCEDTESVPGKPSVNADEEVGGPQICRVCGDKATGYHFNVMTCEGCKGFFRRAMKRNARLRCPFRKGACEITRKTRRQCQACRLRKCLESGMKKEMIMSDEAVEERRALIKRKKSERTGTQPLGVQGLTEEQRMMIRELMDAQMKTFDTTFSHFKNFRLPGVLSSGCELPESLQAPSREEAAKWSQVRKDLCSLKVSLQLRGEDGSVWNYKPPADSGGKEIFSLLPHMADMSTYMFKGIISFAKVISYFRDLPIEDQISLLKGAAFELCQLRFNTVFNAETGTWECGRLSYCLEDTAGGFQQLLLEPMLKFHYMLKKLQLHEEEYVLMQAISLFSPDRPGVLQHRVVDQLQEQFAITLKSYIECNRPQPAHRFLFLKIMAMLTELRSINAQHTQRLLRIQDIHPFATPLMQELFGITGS
Chain of Glutathione peroxidase 1 (Homo sapiens) (P07203 whole entry, looked up): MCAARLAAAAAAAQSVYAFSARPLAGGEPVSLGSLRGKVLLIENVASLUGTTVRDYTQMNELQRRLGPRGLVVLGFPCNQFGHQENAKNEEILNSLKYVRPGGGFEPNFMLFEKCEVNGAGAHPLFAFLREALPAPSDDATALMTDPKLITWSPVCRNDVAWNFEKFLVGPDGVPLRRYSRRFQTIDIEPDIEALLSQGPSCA
Chain of Phospholipid hydroperoxide glutathione peroxidase GPX4 (Homo sapiens) (P36969 whole entry, looked up): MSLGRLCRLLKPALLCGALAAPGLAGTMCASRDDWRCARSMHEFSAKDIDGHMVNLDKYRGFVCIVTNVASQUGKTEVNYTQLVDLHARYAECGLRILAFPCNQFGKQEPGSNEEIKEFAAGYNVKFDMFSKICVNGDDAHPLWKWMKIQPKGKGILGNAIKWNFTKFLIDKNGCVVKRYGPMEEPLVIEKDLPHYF
Chain of Cytochrome P450 2D6 (Homo sapiens) (P10635 whole entry, looked up): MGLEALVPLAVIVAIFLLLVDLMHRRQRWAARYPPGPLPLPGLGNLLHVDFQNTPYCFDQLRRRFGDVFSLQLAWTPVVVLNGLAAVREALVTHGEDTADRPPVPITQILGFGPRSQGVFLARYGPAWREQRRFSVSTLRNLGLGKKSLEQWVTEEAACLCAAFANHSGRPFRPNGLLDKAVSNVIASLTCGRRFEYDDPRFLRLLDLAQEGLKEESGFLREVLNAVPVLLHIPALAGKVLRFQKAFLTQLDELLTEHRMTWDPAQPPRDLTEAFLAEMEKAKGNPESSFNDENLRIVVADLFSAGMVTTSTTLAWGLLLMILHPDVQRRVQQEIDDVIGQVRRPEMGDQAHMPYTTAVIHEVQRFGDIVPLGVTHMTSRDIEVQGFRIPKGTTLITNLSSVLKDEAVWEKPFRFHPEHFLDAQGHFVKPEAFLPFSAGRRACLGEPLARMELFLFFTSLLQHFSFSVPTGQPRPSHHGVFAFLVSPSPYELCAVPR
Chain of Cytochrome P450 3A4 (Homo sapiens) (P08684 whole entry, looked up, canonical isoform): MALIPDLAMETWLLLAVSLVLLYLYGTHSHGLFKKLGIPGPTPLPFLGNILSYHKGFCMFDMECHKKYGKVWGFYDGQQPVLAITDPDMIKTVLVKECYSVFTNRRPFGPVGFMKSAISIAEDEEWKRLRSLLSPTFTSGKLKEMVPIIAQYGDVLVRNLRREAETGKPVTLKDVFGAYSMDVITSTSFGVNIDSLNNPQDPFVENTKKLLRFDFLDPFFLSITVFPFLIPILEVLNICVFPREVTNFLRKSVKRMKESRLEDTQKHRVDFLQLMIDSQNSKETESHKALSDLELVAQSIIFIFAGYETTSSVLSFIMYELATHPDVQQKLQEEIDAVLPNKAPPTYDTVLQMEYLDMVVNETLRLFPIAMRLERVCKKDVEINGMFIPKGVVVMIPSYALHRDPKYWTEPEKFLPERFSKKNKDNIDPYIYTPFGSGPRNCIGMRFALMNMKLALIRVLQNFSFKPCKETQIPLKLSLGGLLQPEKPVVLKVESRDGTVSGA
Chain of Cytochrome P450 1A2 (Homo sapiens) (P05177 whole entry, looked up): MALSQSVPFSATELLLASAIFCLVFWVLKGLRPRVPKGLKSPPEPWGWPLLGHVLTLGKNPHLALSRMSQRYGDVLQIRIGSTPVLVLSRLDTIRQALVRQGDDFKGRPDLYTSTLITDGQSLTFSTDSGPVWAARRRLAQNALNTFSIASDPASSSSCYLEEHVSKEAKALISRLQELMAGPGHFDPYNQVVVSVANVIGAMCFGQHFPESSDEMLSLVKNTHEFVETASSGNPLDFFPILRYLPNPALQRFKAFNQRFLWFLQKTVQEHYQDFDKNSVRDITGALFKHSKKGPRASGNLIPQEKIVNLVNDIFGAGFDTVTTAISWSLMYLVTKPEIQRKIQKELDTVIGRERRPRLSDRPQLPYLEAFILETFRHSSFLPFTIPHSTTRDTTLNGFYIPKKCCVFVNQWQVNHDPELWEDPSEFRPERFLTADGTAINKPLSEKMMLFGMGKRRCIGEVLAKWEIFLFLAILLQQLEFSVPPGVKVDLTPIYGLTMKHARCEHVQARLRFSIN
Chain of Cytochrome P450 2C19 (Homo sapiens) (P33261 whole entry, looked up): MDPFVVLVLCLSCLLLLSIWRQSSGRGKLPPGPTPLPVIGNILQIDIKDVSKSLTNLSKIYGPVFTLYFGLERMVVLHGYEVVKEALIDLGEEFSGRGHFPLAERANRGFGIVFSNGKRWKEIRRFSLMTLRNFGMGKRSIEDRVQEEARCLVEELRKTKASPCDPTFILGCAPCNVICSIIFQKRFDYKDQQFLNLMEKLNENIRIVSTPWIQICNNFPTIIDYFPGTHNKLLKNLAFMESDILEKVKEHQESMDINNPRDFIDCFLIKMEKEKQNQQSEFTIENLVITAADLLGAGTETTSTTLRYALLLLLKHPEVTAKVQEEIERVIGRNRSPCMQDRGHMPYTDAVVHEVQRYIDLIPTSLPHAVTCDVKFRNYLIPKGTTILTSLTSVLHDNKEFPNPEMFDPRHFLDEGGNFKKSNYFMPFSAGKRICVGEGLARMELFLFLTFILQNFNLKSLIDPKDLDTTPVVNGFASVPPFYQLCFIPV
Chain of Cytochrome P450 2C9 (Homo sapiens) (P11712 whole entry, looked up): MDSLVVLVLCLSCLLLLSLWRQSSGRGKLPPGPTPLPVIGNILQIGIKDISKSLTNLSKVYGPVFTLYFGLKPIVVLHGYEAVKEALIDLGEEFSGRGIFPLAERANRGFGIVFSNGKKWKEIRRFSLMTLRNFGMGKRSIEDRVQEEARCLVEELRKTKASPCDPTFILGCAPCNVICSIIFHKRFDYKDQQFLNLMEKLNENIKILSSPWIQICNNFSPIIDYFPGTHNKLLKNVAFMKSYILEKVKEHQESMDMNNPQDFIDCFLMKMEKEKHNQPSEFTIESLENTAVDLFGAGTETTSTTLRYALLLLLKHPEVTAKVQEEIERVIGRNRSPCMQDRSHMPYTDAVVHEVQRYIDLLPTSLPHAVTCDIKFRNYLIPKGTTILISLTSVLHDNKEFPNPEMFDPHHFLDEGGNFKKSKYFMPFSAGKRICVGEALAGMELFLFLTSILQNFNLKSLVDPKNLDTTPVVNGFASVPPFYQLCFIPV

| Structure (SMILES) | Potency [1] | Potency [2] | Potency [3] | Potency [4] | Potency [5] | outcome [6] | Potency [7] | outcome [8] | outcome [9] | Potency [10] | outcome [11] | Potency [12] | max response [13] | outcome [14] | outcome [15] | outcome [16] | outcome [17] | outcome [18] |
| --- | --- | --- | --- | --- | --- | --- | --- | --- | --- | --- | --- | --- | --- | --- | --- | --- | --- | --- |
| C/C=C/C=C/C(O)=C1\C(=O)[C@]2(C)C3C(C(=O)CC/C=C/C)=C(O)C4(C)C1[C@]1(C)O[C@@]4(O)[C@@]3(C)O[C@@]12O | inactive | inactive | inactive | 4.62 µM (active) | inactive |  |  |  |  |  |  |  |  |  |  |  |  |  |
| CC(C)=CCC(O)/C(C)=C/CO[C@@H]1O[C@H](CO)[C@@H](O)[C@H](O)[C@H]1O (stereo not given in full) | inactive | inactive | inactive | inactive | inactive | inactive | inactive | inactive | inactive | 2.51 µM (active) | inactive | 3.55 µM (active) | -4.77% | inactive | inactive | inactive | inactive |  |
| COC(=O)/C=C/C12COC(C)(C)C1C(O)C(OC(C)=O)C1(C)C2CCC2(C)C(c3ccoc3)OC(=O)C3OC321 (stereo not given) | inactive | inactive | inactive | inactive | inactive |  |  |  |  |  |  |  |  |  |  |  |  |  |
| CO[C@H]1/C=C/C=C/C=C/C[C@H](OC(=O)[C@@H](C)NC(=O)C2CCCCC2)[C@H](C)[C@@H](O)/C(C)=C/CCc2cc(O)cc(c2)NC(=O)C1 | inactive | inactive | inactive | 5.61 µM (active) | inactive |  |  |  |  |  |  |  |  |  |  |  |  |  |
| CC(C)=CCC[C@](C)(O)[C@H]1CC[C@]2(C)[C@@H]1[C@H](O)CC1[C@@]3(C)CC[C@H](O)C(C)(C)[C@@H]3[C@@H](O[C@@H]3O[C@H](CO)[C@@H](O)[C@H](O)[C@H]3O[C@@H]3O[C@H](CO)[C@@H](O)[C@H](O)[C@H]3O)C[C@]12C (stereo not given in full) | inactive | inactive | inactive | inactive | inactive | inactive | inactive | inactive | inactive | inactive | inactive | inactive | -4.33% | inactive | inactive | inactive | inactive | inactive |
